High-throughput results from PubChem BioAssay.
PMK inhibit = inhibitors of Streptococcus pneumoniae phosphomevalonate kinase; actives 0.49% (n = 65,000); purified PMK, PK/LDH-coupled NADH absorbance 340 nm; inhibition, % at 10 µM;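 active means top-ranked compounds by inhibition in the single 10 µM screen, taking a fixed number of the strongest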
Fluor 339 460 = intrinsic fluorescence of library compounds, ex339/em460 – biochemical, MLSMR library, data from DPM-DC assay, artefact control, profiling panel; compound autofluorescence, ex339/em460 nm, NADH buffer; stronger effect = higher value; 1 = no-compound wells, NADH background; fluorescence fold increase at 10 µM; actives 5.5% (n = 65,000);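 active means at 10 µM, mean starting fluorescence two-fold or more over control wells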;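 further: signal is the first read of a kinetic run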
MK inhibit = S. pneumoniae mevalonate kinase inhibition | actives 0.48% (n = 65,000) | purified MK, PK/LDH-coupled NADH absorbance 340 nm | inhibition, % at 10 µM;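 active means ranked among the strongest by inhibition in the single 10 µM screen, a fixed top-ranked set picked for dose follow-up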
Spn DPM-DC inh = inhibitors of Streptococcus pneumoniae diphosphomevalonate decarboxylase; purified DPM-DC, PK/LDH coupled NADH fluorescence; calls only at 10 µM; actives 0.49% (n = 65,000); AID 556;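 active means the 320 compounds with the highest percent inhibition in the single-dose primary screen, excluding strongly autofluorescent ones, cut at about 32% in these data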;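 further: kinetic rate of NADH fluorescence loss reporting ADP formed by the decarboxylase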
Abs 340nm = compounds absorbing at 340 nm; 65,000 tested, under 10 active; AID 708; fold change at 10 µM; compound absorbance at 340 nm, fold over control;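 active means at 10 µM dose, initial 340 nm absorbance at least 2 fold that of control wells; inactive means change under 2 fold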;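 further: initial absorbance extrapolated from kinetic A340 decline of NADH oxidation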
NADH enzymes = inhibitors of enzymes used to reach an NAD/NADH endpoint | AID 774 | actives 0.02% (n = 65,000) | coupled PK/LDH NADH assays, four targets | IC50, µM (doses to about 10 µM);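 active means single-dose screening hits from any of four coupled enzyme assays that gave an IC50 when retested across doses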;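 further: the DPM-DC format reads NADH fluorescence rather than 340 nm absorbance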
Hits are given with their value; – = inactive; · = no result shown; + = active, no number. Hits are enriched below; roughly 6.3% of the tested compounds scored in any of these assays.

SMILES	PMK inhibit	Fluor 339 460	MK inhibit	Spn DPM-DC inh	Abs 340nm	NADH enzymes
CCn1c2ccccc2c2nnc(SCc3cc(=O)n4ccsc4n3)nc21	–	–	–	–	–	–
Cc1nn(-c2ccccc2)c(C)c1C(=O)OCC(=O)Nc1ccc2c(c1)OCO2	–	–	–	–	–	–
CC(C)N=c1cc2n(-c3ccc(Cl)cc3)c3ccccc3nc-2cc1Nc1ccc(Cl)cc1	–	–	–	+	–	–
COc1cccc(NC(=O)CSCc2n[nH]c(=O)[nH]2)c1	–	–	–	–	–	–
CCOc1ccc(CNC(=O)C2CCN(S(=O)(=O)N3CCCC3)CC2)cc1OC	26	–	–	–	–	–
CCOc1ccc(OCC)c(NC(=O)C2CCN(c3ncccn3)CC2)c1	–	–	–	–	–	–
O=C1NCCCC1C(=O)N1CCN(C(=O)C2CCCNC2=O)CC1 (stereo not drawn)	–	–	–	–	–	–
CN1C(=O)Cc2cc(S(=O)(=O)N3CCOCC3)ccc21	–	–	–	–	–	–
COC(=O)c1cc(COc2ccc3oc(C)c(C(=O)OC)c3c2)c(C)o1	–	–	–	–	–	–
COC(=O)c1[nH]c2cc(OC)ccc2c1N	–	3.8	–	·	–	–
Cc1cc(=O)c2cc(Cl)ccc2[nH]1	–	–	–	–	–	–
Nc1c(C(=O)NC2CCCC2)c2nc3ccccc3nc2n1/N=C/c1cccnc1	–	3.21	–	+	–	–
O=C(Cn1cc(C(F)(F)F)ccc1=O)N1CCN(S(=O)(=O)c2ccccc2)CC1	27	–	–	–	–	–
COc1cccc(N2CCN(Cc3cccnc3)CC2)c1	–	–	51	–	–	–
COc1ccc(CCNC(=O)CC2Nc3ccccc3NC2=O)cc1 (stereo not drawn)	–	2.1	–	–	–	–
COc1ccccc1N(CC(=O)Nc1cccnc1)S(C)(=O)=O	–	–	–	–	–	–
COc1cc(Cl)c(S(=O)(=O)NCc2cccnc2)cc1Cl	–	–	–	–	–	–
Cc1cccc(S(=O)(=O)Nc2nc3ccccc3nc2NCc2ccco2)c1	–	–	–	–	–	–
CC(C)NC(=O)C1(O)c2ccccc2NC(=O)N1c1ccc(Cl)c(Cl)c1 (stereo not drawn)	–	–	–	–	–	–
Cc1ccc(C(=O)C2=C(O)C(=O)N(CCN3CCOCC3)C2c2ccccn2)o1 (stereo not drawn)	–	–	–	–	–	–
CC1Cn2c(nnc2-c2ccccc2O)S1 (stereo not drawn)	–	–	–	–	–	–
CC(=O)c1cc2c(cc1NC(=O)CN1CCCCC1C)OCO2 (stereo not drawn)	–	–	–	–	–	–
COCCNC(=O)c1c(N)n(/N=C/c2cccs2)c2nc3ccccc3nc12	–	2.5	–	·	–	–
CCCCc1nc(NCCN2CCOCC2)c(C#N)c2c1COC(C)(C)C2	–	–	–	–	–	–
O=C1NC(c2cccs2)Nc2ccccc21 (stereo not drawn)	–	2.5	–	·	–	–
SMILES	PMK inhibit	Fluor 339 460	MK inhibit	Spn DPM-DC inh	Abs 340nm	NADH enzymes
CCn1cc(C(=O)Nc2nncs2)c(=O)c2cc(F)c(N3CCN(C(=O)c4ccco4)CC3)cc21	–	2.4	–	–	–	–
CCCCn1nc(NC(=O)c2cccs2)c2cc3ccccc3nc21	–	2.24	–	·	–	–
Cc1ccc(-c2nc(NC(=O)CSc3nnc(C)s3)ns2)cc1	–	–	–	–	–	–
CC(C)CC(=O)Nc1ccc2oc(-c3ccncc3)nc2c1	–	3.7	–	·	–	–
O=C(COC(=O)c1cc(=O)[nH]c2ccccc12)NC(=O)NC1CCCCC1	–	2	–	–	–	–
Cc1ccccc1-n1c(SCC(=O)c2cc(C)n(C)c2C)nnc1-c1ccncc1	–	–	–	–	–	–
Nc1nc(N2CCN(C/C=C/c3ccccc3)CC2)nc2ccccc12	–	–	–	–	–	–
O=S(=O)(Cc1ccccc1)N1CCC(c2nc(-c3cccs3)no2)CC1	–	3.1	–	–	–	–
COc1ccc(C(=O)c2oc3ccc(OC)cc3c2N)cc1	–	–	–	–	–	–
O=C(Nc1ccc(OC(F)(F)F)cc1)c1cnc2n(c1=O)CCS2	–	–	–	–	–	–
CCc1nnc(NC(=O)CSc2nnc(Cc3ccccc3)n2Cc2ccccc2)s1	–	–	–	–	–	–
CSCC[C@H](NC(=O)OC(C)(C)C)c1nnc(SCC(=O)Nc2ccc(C)cc2C)o1	–	–	–	–	–	–
CCOc1nc(-c2ccc(OC)cc2)ccc1-c1noc(-c2ccncc2)n1	–	3	–	–	–	–
CC1(C)Cc2ccccc2-c2nc(NCCO)n(-c3ccccc3)c(=O)c21	–	2.2	–	·	–	–
CCN1c2ccccc2-c2nc3ccccc3n2C1c1cccnc1 (stereo not drawn)	–	3.8	–	·	–	–
Cc1ccc(-c2nc(C#N)c(N3CCCCC3)o2)cc1	–	2.22	–	·	–	–
CCOCCCn1c(=N)c(C(=O)NCc2ccc3c(c2)OCO3)cc2c(=O)n3cccc(C)c3nc21	–	2.7	–	–	–	–
Cc1ccccc1CN1CCN(S(=O)(=O)c2ccc(F)cc2)CC1	–	–	–	+	–	–
COc1cccc(/C=N/n2c(C)nc3ccccc32)c1OC	–	–	–	–	–	–
N#CCCN1CCN(S(=O)(=O)c2ccc(S(=O)(=O)NC3CCCC3)cc2)CC1	–	–	–	–	–	–
CCOC(=O)NC(NC(=O)OCC)C(=O)c1ccc(F)cc1	–	–	–	–	–	–
NC12CC3CC(C1)CC(CO)(C3)O2	–	–	–	–	–	–
Cc1nn(-c2ccccn2)c2c1-c1nc(N)ncc1CC2	–	3.62	–	·	–	–
COc1ccc2cc3cc(C(=O)Nc4ccc5c(c4)OCCO5)oc3nc2c1	–	2.1	–	–	–	–
COc1ccc(CNc2oc(-c3cccc4ccccc34)nc2C#N)cc1	–	3	–	·	–	–
SMILES	PMK inhibit	Fluor 339 460	MK inhibit	Spn DPM-DC inh	Abs 340nm	NADH enzymes
COc1ccc(C(=O)N2CCN(Cc3ccccc3C)CC2)cc1OC	–	–	–	–	–	–
COc1cccc(-c2nnc(SCC(=O)Nc3ccc(S(N)(=O)=O)cc3)n2C)c1	–	–	–	–	–	–
COc1ccc2cc(C#N)c(SCC(=O)N3CCCC3)nc2c1	–	–	–	–	–	–
COc1cccc(-c2nc(CS(=O)CC(=O)NCc3ccccc3Cl)c(C)o2)c1 (stereo not drawn)	–	–	–	–	–	–
Cc1nc2sc(C#N)c(N)c2c2c1CCCC2	–	2.5	–	·	–	–
CCCCC(=O)Nc1cc(N(C)C)nc2ccccc12	–	3.8	–	·	–	–
Cc1cc(C(=O)COc2ccc(-c3nnco3)cc2)c(C)n1Cc1ccccc1	–	–	–	–	–	–
CCOc1cc2c(C#N)c(N3CCOCC3)nc(N)c2c(N)n1	–	5.12	–	·	–	–
CCOC(=O)c1ccc2[nH]c3c(c2c1)CN(C)CC3	–	–	–	–	–	–
